Experimental findings from PubChem BioAssay are described below.

Assay [1] concerns Wnt5a (protein binding on small-molecule microarray). Description: small molecules binding Wnt5a protein – biophysical, small-molecule microarray, 635/667 nm fluorescence, primary screen (AID 1142).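 Note: fluorescence read at 667 nm with signal to noise per printed feature.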 The following applies: 635 nm fluorescence, higher = more signal.
A short description of assay [2]: ATP-based viability of Huh7 replicon cells – cell-based, CellTiter-Glo luminescence, basal, 48 h, cytotoxicity control for HCV replication inhibitor project, primary screen (AID 1143).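 Note: Huh7 hepatoma cells carrying a hepatitis C replication reporter with no stimulus; test concentration not given here.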 The following applies: higher = more signal, called active from +8 up or from −8 down. A general note: In antiviral work, replicon cells carry a viral genome segment that copies itself.

Assay [3] can be described thus: Pseudomonas biofilm growth suppression – PAO1 strain, BacTiter-Glo luminescence, LB-PBS, primary screen (AID 1144). The following applies: P. aeruginosa PAO1 biofilm, 12 h, higher = more signal.
A short description of assay [4]: basal CRE-LacZ reporter activity in PC12 – cell-based, unstimulated, primary screen (AID 1145). The following applies: no forskolin, luminescence, 4.5 h, higher = more signal, called active from +8 up or from −8 down.
Assay [5] is described as follows: forskolin-driven CRE-LacZ activity in PC12 – cell-based, CRE-LacZ reporter, forskolin-stimulated, primary screen (AID 1146).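 Note: PC12 cells with 6xCRE LacZ reporter stimulated by forskolin 10 µM; beta-galactosidase reporter signal reflecting CREB driven transcription.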 The following applies: luminescence, 4.5 h, higher = more signal, called active from +8 up or from −8 down.
The target of assay [6] is Streptavidin (Streptomyces avidinii) (UniProt P22629). Description: compounds binding control protein streptavidin – biophysical, small-molecule microarray, 635/667 nm fluorescence, artefact control for SMM compound annotation, primary screen (AID 1147).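 Note: signal reflects streptavidin binding to arrayed compounds as a control protein.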 The following applies: higher = more signal.
Assay [7] can be described thus: probe aInhba binding on compound microarray – biochemical, small-molecule microarray, 635/667 nm fluorescence, primary screen (AID 1148).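 Note: score merges 667nm spot fluorescence with signal-to-noise for antibody binding to printed compounds.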 The following applies: higher = more signal.
Assay [8] deals with Torsin-1A (Homo sapiens) (UniProt O14656). Description: TOR1A wild-type binding on microarray – cell lysate, small-molecule microarray, lysate, 635/667 nm, primary screen (AID 1149). The following applies: COS7 hTOR1A-WT lysate, 635 nm fluorescence, higher = more signal.
Assay [9] has the same target. Kind of assay: torsin A mutant lysate binding on microarrays – cell lysate, small-molecule microarray, COS7 lysate, 635/667 nm fluorescence, primary screen (AID 1150).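 Note: score pools 667 nm emission and signal to noise measuring lysate protein binding.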 The following applies: COS7 hTOR1A mutant lysate, 635 nm fluorescence, higher = more signal.
Assay [10] deals with Sonic hedgehog protein (Shh). Description: Sonic hedgehog microarray binding compounds – biochemical, small-molecule microarray, 635/667 nm fluorescence, primary screen (AID 1151).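 Note: Shh protein binding to compounds spotted on small-molecule microarray slides; score combines spot fluorescence intensity with signal-to-noise across triplicate slides.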 The following applies: 635 nm fluorescence, higher = more signal.
A short description of assay [11]: optical density shifts of acrAB sulA E. coli – strain DRC41, OD650, 48 h, E. coli filamentation inducer project, primary screen (AID 1152).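 Note: E. coli MC1000 strain DRC41 lacking acrAB efflux pump and sulA.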 The following applies: higher = more signal, called active from +8 up or from −8 down.
The nature of assay [12]: probe aLefty1 binding on compound microarray – biochemical, small-molecule microarray, 635/667 nm fluorescence, primary screen (AID 1153).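 Note: score merges spot fluorescence with signal-to-noise ratio from the scanned slide images.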 The following applies: higher = more signal.
Assay [13] in a line: plasmodial surface anion channel blockers, osmotic lysis – cell-based, P. falciparum Indochina, OD700, 1 h, primary screen (AID 1154). The following applies: P. falciparum Indochina infected RBC osmotic lysis, higher = more signal, called active from +8 up or from −8 down.
Assay [14] is described as follows: plasmodial surface anion channel blockers, osmotic lysis – cell-based, P. falciparum Indochina, OD700, 2 h, primary screen (AID 1155).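 Note: lysis reports solute entry through the parasite surface anion channel PSAC.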 The following applies: P. falciparum Indochina infected erythrocytes, higher = more signal, called active from +8 up or from −8 down.
Assay [15] can be described thus: changes in parasitized red cell lysis, either direction – P. falciparum Indochina, OD700, 3 h, PSAC antagonist project, primary screen (AID 1156). The following applies: P. falciparum-infected erythrocytes, osmotic lysis, higher = more signal, called active from +8 up or from −8 down.
Assay [16] in a line: plasmodial surface anion channel blockers, osmotic lysis – cell-based, P. falciparum Indochina, OD700, 18 h, primary screen (AID 1157). The following applies: P. falciparum Indochina infected erythrocytes, osmotic lysis OD700, 18 h; higher = more signal, called active from +8 up or from −8 down.
Assay [17] can be described thus: S6 kinase pathway phospho-S6 level changes – cell-based, A549, cytoblot, luminescence, serum-stimulated, primary screen (AID 1158).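 Note: serum-stimulated A549 lung adenocarcinoma cells; signal is phosphorylated S6 detected by cytoblot immunostaining with HRP secondary.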 The following applies: 5 h, higher = more signal.
The target of assay [18] is NADPH oxidase 2 (Homo sapiens) (UniProt P04839). Kind of assay: compounds shifting NOX2 Amplex Red fluorescence – cell-based, HEK293-NOX2, PMA-stimulated, NOX inhibitor project, primary screen (AID 1159). Note: test concentration not given here. The following applies: 45 min, higher = more signal, called active from +8 up or from −8 down.
In assay [19] the target is NADPH oxidase 4 (Homo sapiens) (UniProt Q9NPH5). Kind of assay: compounds shifting NOX4 Amplex Red fluorescence – cell-based, HEK293-NOX4, tetracycline-induced, NOX inhibitor project, primary screen (AID 1160). The following applies: HEK293-NOX4, Amplex Red H2O2 fluorescence, 45 min; higher = more signal, called active from +8 up or from −8 down.
Assay [20] addresses NADPH oxidase 5 (Homo sapiens) (UniProt Q96PH1). Kind of assay: compounds shifting NOX5 Amplex Red fluorescence – cell-based, HEK293-NOX5, NOX inhibitor project, primary screen (AID 1161). The following applies: HEK293-NOX5, ionomycin, 45 min, higher = more signal.

The source made the active and inactive calls. Unless noted, the rule behind the calls is not given here.

NADPH oxidase 5 (Homo sapiens), sequence (Q96PH1 whole entry, looked up): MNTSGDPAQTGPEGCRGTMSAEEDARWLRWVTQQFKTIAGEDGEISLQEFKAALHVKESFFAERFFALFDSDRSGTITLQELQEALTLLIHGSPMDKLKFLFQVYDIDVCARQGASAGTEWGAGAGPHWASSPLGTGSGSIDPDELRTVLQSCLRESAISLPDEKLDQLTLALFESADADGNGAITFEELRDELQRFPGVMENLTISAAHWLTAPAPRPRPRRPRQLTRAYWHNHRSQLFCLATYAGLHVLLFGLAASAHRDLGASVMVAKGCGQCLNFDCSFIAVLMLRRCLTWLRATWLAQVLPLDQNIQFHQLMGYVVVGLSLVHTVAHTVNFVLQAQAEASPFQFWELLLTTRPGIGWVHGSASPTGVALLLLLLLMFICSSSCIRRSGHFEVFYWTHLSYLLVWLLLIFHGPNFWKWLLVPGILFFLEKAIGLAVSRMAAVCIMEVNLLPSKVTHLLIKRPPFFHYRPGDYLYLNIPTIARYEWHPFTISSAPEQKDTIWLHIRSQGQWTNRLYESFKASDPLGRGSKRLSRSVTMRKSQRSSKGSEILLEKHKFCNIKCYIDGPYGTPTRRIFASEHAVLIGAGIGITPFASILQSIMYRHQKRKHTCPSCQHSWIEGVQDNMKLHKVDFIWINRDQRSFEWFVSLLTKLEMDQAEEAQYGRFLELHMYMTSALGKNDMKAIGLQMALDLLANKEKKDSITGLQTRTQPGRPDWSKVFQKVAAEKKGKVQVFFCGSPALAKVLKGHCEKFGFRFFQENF
NADPH oxidase 2 (Homo sapiens), sequence (P04839 whole entry, looked up): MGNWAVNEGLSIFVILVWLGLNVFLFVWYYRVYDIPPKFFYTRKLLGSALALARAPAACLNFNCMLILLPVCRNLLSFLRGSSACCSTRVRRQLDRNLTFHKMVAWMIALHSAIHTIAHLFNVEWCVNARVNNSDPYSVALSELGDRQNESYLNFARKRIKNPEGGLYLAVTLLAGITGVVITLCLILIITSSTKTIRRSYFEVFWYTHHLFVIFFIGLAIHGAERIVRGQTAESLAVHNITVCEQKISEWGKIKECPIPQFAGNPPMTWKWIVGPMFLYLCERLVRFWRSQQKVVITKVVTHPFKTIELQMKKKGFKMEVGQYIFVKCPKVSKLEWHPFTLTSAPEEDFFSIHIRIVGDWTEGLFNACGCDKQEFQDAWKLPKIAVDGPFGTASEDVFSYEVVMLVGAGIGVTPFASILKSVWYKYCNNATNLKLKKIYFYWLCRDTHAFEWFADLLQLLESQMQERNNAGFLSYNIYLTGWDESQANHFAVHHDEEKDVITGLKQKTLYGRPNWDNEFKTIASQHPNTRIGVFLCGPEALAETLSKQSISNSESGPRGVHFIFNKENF
NADPH oxidase 4 (Homo sapiens), sequence (Q9NPH5 whole entry, looked up): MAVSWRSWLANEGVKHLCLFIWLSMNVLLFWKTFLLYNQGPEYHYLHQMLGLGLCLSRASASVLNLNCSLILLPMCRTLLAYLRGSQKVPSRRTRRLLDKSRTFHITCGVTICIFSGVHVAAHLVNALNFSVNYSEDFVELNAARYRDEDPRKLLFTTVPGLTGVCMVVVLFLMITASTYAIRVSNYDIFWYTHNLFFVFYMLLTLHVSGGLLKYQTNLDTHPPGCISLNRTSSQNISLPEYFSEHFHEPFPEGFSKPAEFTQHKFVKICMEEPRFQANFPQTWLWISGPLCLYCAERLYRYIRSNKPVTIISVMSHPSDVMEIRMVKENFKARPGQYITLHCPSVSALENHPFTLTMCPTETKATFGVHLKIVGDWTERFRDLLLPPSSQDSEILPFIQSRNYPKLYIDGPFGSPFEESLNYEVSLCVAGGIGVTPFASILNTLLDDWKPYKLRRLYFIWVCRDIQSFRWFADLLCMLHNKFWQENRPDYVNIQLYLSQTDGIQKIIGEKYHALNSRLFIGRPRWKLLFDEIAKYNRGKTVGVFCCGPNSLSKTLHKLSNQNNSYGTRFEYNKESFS
Torsin-1A (Homo sapiens), sequence (O14656 whole entry, looked up): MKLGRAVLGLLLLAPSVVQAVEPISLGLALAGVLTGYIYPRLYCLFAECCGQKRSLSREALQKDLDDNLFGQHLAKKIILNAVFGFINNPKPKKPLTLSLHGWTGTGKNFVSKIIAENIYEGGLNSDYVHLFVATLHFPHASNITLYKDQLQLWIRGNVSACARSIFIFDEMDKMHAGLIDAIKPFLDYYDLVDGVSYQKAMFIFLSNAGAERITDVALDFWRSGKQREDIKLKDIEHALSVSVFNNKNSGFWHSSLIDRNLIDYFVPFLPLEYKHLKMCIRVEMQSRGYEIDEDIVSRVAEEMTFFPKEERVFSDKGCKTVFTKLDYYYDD
Streptavidin (Streptomyces avidinii), sequence (P22629 whole entry, looked up): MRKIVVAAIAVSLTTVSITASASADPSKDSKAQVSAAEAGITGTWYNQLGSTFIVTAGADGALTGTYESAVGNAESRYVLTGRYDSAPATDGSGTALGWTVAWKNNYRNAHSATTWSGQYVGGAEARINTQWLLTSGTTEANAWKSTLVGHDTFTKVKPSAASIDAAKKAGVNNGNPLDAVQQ

As for `CCOC(=O)C[C@H]1[C@H](OC(=O)c2ccccc2-c2ccccc2)[C@@H](NC(=O)c2ccc(-c3ccccc3)cc2)c2cc(OCCCO)ccc2N1C(=O)Cc1ccc(OC)cc1`, the composite z-score in assay [1] is 0.17; in [6], 0.0511; in assay [7], 0.038; with Torsin-1A (Homo sapiens) [8], -0.153; in the assay with Torsin-1A (Homo sapiens) [9] it was 1.02; in [10], 0.56. Also, in assay [12], the composite z-score is -0.147. Also, the z-score was 0.132 (inactive) in [2]; 0.846 (inactive) in [3]; 2.3 (inactive) in assay [4]; 0.41 (inactive) in assay [5]; -0.866 (inactive) in assay [11]; 17.3 (active) in assay [13]. Also, the z-score in assay [14] was 2.83 (inactive); in assay [15], -0.405 (inactive); in [16], 0.575 (inactive); in assay [17] it was 0.111; in assay [18] it was 0.155 (inactive); in assay [19], 1.22 (inactive). The z-score in assay [20] turned out to be 1.21.
Consider `O=C1C[C@@](C(=O)NC2CC2)(c2ccc([N+](=O)[O-])cc2)[C@@H](c2ccc(CO)cc2I)N1CC12CC3CC(CC(C3)C1)C2`, for which the composite z-score in assay [1] was 0.157; in assay [6] it was 0.376; in [7], -0.134; in the assay with Torsin-1A (Homo sapiens) [8], -0.371; in the assay with Torsin-1A (Homo sapiens) [9], 0.362; in [10] it was 1.95. Further, the composite z-score in [12] amounted to 0.0158. Moreover, the z-score was -5.82 (inactive) in [2]; 0.87 (inactive) in assay [3]; 0.818 (inactive) in assay [4]; 1.25 (inactive) in [5]; -1.11 (inactive) in assay [11]; 22.3 (active) in assay [13]. Besides, the z-score in assay [14] was 6.32 (inactive); in assay [15] it was 1 (inactive); in [16], 1.99 (inactive); in assay [17], -0.284; in [18] it was 1.86 (inactive); in [19], 0.129 (inactive). Besides, in [20], the z-score worked out at 1.92.
Regarding `CO[C@H]1O[C@H](CO)[C@@H](OC(=O)Nc2ccc3c(c2)OCO3)[C@H](OC(=O)Nc2ccccc2)[C@@H]1OC(=O)Nc1ccccc1`, the composite z-score came to 0.743 in assay [1]; 0.327 in assay [6]; 0.0398 in [7]; 0.491 in the assay with Torsin-1A (Homo sapiens) [8]; 1.09 in the assay with Torsin-1A (Homo sapiens) [9]; 1.12 in assay [10]. This molecule also had a composite z-score in assay [12] of 0.121. Also, the z-score in assay [2] is -3.5 (inactive); in assay [3] it was -0.22 (inactive); in assay [4], 0.605 (inactive); in assay [5], -1.49 (inactive); in assay [11], -1.51 (inactive); in [13], 7.77 (inactive). In addition, the z-score in [14] is 0.903 (inactive); in assay [15], -0.33 (inactive); in [16], 0.717 (inactive); in assay [17] it was 0.342; in assay [18], 1.07 (inactive); in [19] it was -0.393 (inactive). Moreover, the z-score in assay [20] was -0.675.
Regarding `COc1ccc([Si](C)(C)[C@@H]2[C@@H](CC(=O)N(CCO)Cc3ccccc3)O[C@]3(C(=O)N(Cc4cccc(N5CCC5=O)c4)c4ccccc43)[C@H]2C)cc1`, the composite z-score in assay [1] is 0.0348; in assay [6], -0.287; in assay [7], 0.0301; in the assay with Torsin-1A (Homo sapiens) [8], 0.0525; with Torsin-1A (Homo sapiens) [9], -0.009; in assay [10], 1.81. Moreover, in [12], the composite z-score worked out at 0.122. Besides, the z-score is -5.72 (inactive) in assay [2]; 0.765 (inactive) in assay [3]; 0.236 (inactive) in [4]; 0.398 (inactive) in assay [5]; 0.557 (inactive) in assay [11]; 3.67 (inactive) in assay [13]. For the same molecule, the z-score is 1.49 (inactive) in assay [14]; 0.0319 (inactive) in assay [15]; 1.19 (inactive) in assay [16]; 1.61 in assay [17]; 1.34 (inactive) in assay [18]; 1.48 (inactive) in assay [19]. For the same molecule, the z-score in assay [20] is 3.23.
`COc1ccc(C(=O)Nc2ccc(CN3C(=O)[C@]4(O[C@H](CCn5cc(CCO)nn5)[C@@H]([Si](C)(C)c5ccc(OC)cc5)[C@@H]4C)c4ccccc43)cc2)cc1`: the composite z-score stood at 0.278 in [1]; 0.863 in [6]; 0.279 in assay [7]; 0.421 with Torsin-1A (Homo sapiens) [8]; 0.638 in the assay with Torsin-1A (Homo sapiens) [9]; 1.99 in assay [10]. This molecule registered a composite z-score in [12] of 0.0253. Besides, the z-score was -7.86 (inactive) in assay [2]; -0.637 (inactive) in assay [3]; 3.37 (inactive) in assay [4]; -1.8 (inactive) in [5]; 0.173 (inactive) in [11]; 9.37 (active) in assay [13]. The z-score was 2.64 (inactive) in assay [14]; 1.68 (inactive) in assay [15]; 1.67 (inactive) in [16]; -0.196 in assay [17]; 0.844 (inactive) in [18]; 0.392 (inactive) in assay [19]. Also, the z-score in [20] amounted to 3.29.
